TRHR ag: activates the human TRH receptor; TRHR cells, calcium flux fluo-8, FDSS agonist mode; AID 493084; 360,000 compounds, 0.18% hits; activation, % at 2 µM; further: 0% is about no effect
Target sequence (P34981 whole entry, looked up): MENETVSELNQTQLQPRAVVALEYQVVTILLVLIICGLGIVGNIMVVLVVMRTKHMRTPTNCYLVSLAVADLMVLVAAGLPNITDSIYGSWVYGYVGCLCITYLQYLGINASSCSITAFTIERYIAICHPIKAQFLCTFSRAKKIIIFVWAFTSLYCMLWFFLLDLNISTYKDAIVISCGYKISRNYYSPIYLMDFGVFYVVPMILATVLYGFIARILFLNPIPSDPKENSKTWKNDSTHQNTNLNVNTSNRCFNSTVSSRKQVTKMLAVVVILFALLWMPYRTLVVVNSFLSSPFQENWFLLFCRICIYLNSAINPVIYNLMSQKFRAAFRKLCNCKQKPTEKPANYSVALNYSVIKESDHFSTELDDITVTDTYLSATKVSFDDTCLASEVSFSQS
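Steps: seed TRHR cells overnight; add fluo-8 no-wash Ca dye, RT 30 min–1.5 h; record 10 s baseline; pin-transfer compounds; monitor fluorescence 1 cycle/s for the agonist window. Calcium increases flag candidate agonists.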
D1 PAM: human D1 dopamine receptor positive modulation | potentiation, % at 10 µM | HEK293 TREx D1 cells, calcium flux, dopamine EC20 potentiation | 360,000 compounds, 0.036% hits | P21728; in the data active means potentiation above about 30%; further: 0% is about no effect
D1 antagonist: antagonists of human D1 dopamine receptor | HEK293 TREx D1 cells, calcium flux, dopamine EC80; hits give low values | activity change, negative = inhibition, % at 10 µM | 360,000 compounds, 3.2% hits | P21728; in the data active means activity change below about -30%; further: on the % scale 0 is the no-effect control and ±100 the full control effect
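Allosteric or orthosteric antagonism assessed as attenuation of the calcium response to EC80 dopamine, added 180 s after compound, in induced HEK293 Trex D1 cells loaded with no-wash calcium dye.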
Epigenetic reg: regulators of epigenetic silencing causing reporter derepression in mouse cells | Potency, µM (titrated, usually from 53.9 µM), for inactives: at the highest dose GFP activation, most hits filed as activators | AID 1865 | 280,000 compounds, 0.2% hits | murine LDR cells, GFP reporter derepression, 30 h; active means well fitted activation curve with a large enough effect; inconclusive means small, poorly fitted or top-dose-only effect; further: potency means the concentration at half of the fitted maximal effect; % of control where 0% means no effect; nearly all actives have a fitted effect of over 60% in size
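Readout is the number of GFP-expressing murine LDR cells, counted by cytometry following washing. Cells were treated with compound for 30 h at 37 C; the stably integrated CMV-GFP locus is normally silent.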
D1 agonist: human D1 receptor agonism | AID 504660 | 360,000 compounds, 1% hits | HEK293 T-REx D1 cells, calcium flux, agonist mode | activation, % at 2 µM | P21728; further: 0% is about no effect
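Tetracycline-induced HEK293 TREx D1 cells, force-coupled to calcium signalling, were dye-loaded with a no-wash calcium kit. Compound was pin-added after a 10 s baseline. Fluorescence was read kinetically at 1 cycle/s for 180 s, with calcium rises flagged as agonism.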
TRHR PAM: allosteric enhancers of human TRH receptor | P34981 | TRHR cells, fluo-8 calcium fluorescence, EC20 TRH enhancement | enhancement, % at 2 µM | 360,000 compounds, 0.66% hits | AID 493056; in the data active means enhancement above about 30%; further: 0% is about no effect
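TRHR-expressing cells loaded with fluo-8 calcium dye were read kinetically (ex 480/em 530) during compound addition, then stimulated with an EC20 of TRH (10 nM final). Enhancement of the Gq-mediated intracellular calcium response was scored.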
* marks the source's active call; other numbers are inactive results; u = inconclusive; x = no result shown; ! = not confirmed by another sample; [ ] = another dose, or the depositor's remark. Hits are enriched below; roughly 4.6% of the tested compounds scored in any of these assays. Unless noted, no stated cut-off is given here; in the data, active means activation above about 30%; inactive means the rest.

SMILES	TRHR ag	D1 PAM	D1 antagonist	Epigenetic reg	D1 agonist	TRHR PAM
NS(=O)(=O)c1ccc(NC(=O)/C=C/c2ccc(S(=O)(=O)NCc3ccco3)cc2)cc1	1	-5	-43*	x	5	-6
O=C(Nc1ccc2c(c1)C(=O)NC2=O)c1cccc(Cl)c1	-1	-6	-33*	x	-1	-1
CC(C)c1ccc(OCc2ccc(C(=O)N(C)C)o2)cc1	0	-3	-32*	x	10	0
Cc1c(Cl)cccc1NC(=O)C1CCCN(c2nnc(-n3c(C)ccc3C)s2)C1 (centres undefined)	-1	-3	22	-5%	0	-5
COc1ccc(OC)c(CNC(=O)c2cc(S(=O)(=O)N3CCC(C)CC3)cn2C)c1	-1	-2	-2	-2%	-1	-3
Cc1ccc(N=C2NC(=O)S/C2=C\c2ccco2)cc1	-1	-8	-36*	0%	9	0
COc1ccc(C(=O)NC(Oc2ccccc2)C(Cl)(Cl)Cl)cc1 (centres undefined)	-3	-10	-80*	0%	9	19
COc1ccc(C2(c3ccc(OC)cc3)NC(=O)N(CC(=O)Nc3ccccc3C)C2=O)cc1	-1	-5	17	x	0	36*
CNCCCCOc1ccccc1-c1ccccc1	1	-6	-48*	-2%	38*	10
COc1ccc(NC(=O)CC(=O)Nc2ccc(OC)cc2OC)c(OC)c1	1	-6	-89*	1%	4	5
COc1cc(CNCCc2ccccc2F)ccc1OCc1ccc(Cl)nc1	5	-2	-4	2%	24	3
CC(CCc1ccccc1)NC(=O)CCc1cn(C)c2ccccc12 (centres undefined)	-1	-1	-44*	x	0	1
C[C@]12CCC(=O)C=C1C=C[C@@H]1[C@@H]2CC[C@@]2(C)[C@H]1CC[C@@]21CCC(=O)O1	0	-6	-34*	x	2	-6
COCCCNC(=O)C1CCCN(c2nn3cc(-c4ccc(C)cc4)nc3s2)C1 (centres undefined)	0	5	1	-2%	-1	-9
COc1ccc2sc(N(Cc3cccnc3)C(=O)CCc3ccccc3)nc2c1	-1	-2	x	4%	34*	12
Cc1ccc(N(C(C)C(=O)N2CCCC2)S(C)(=O)=O)cc1 (centres undefined)	0	4	-32*	x	1	-7
Cc1cc(N2CCOCC2)nc(SCC(=O)c2ccccc2)n1	0	-3	5	4%	0	3
CCN(CC)S(=O)(=O)c1cccc(-c2n[nH]c(=S)n2/N=C/c2ccc(OC(F)F)cc2)c1	0	-9	-83*	0%	1	-2
C=CCNC(=O)CC(=O)N/N=C/c1ccccc1F	0	8	-4	-1%	2	32*
CN(C)CC(C)(C)CNS(=O)(=O)CC12CCC(CC1=O)C2(C)C (centres undefined)	1	0	-75*	6%	-1	3
O=C(N/N=C/c1sc(N2CCOCC2)nc1-c1ccccc1)c1ccccc1Cl	1	2	7	7%	0	0
O=C1Cc2cc(NS(=O)(=O)c3ccc([N+](=O)[O-])cc3)cc3c2N1CCC3	-1	-2	-32*	x	1	-2
CCOC(=O)N1CCN(C(=O)c2nc3ccccc3s2)CC1	0	4	-34*	0%	4	-1
COc1ccc(S(=O)(=O)N(CCc2ccccc2)CC(=O)Nc2cccc(OC)c2)cc1	0	0	-31*	-2%	31*	10
O=C(NC1CC1)c1cc2c(s1)-c1ccccc1OC2	0	-10	-46*	-1%	0	2
SMILES	TRHR ag	D1 PAM	D1 antagonist	Epigenetic reg	D1 agonist	TRHR PAM
CC(C)CC(=O)Nc1c(C(=O)N2CCN(c3ccccc3F)CC2)oc2ccccc12	0	-2	13	3%	-1	-2
Cc1ccc(C)c(NC(=O)CSc2nnc(CCCCCNC(=O)OC(C)(C)C)o2)c1	-1	-1	-17	-3%	36*	13
COc1ccc(-c2nonc2NC(=O)c2ccco2)cc1OC	0	3	-37*	x	1	0
Cc1cccc(CS(=O)(=O)c2ncc(Cl)c(C(=O)NCc3ccccc3)n2)c1	-1	-6	-32*	11%	2	-14
Brc1ccc(-c2csc(NNC3=NCCCCC3)n2)cc1	-1	6	23	-1%	0	2
CC(C)(C)C(=O)NC(=S)NNC(=O)c1sc2ccccc2c1Cl	-2	56*	46	-2%	446*	4
O=C(C1CCC1)N1CCc2cc(S(=O)(=O)NCCc3ccccc3)ccc21	-2	1	-14	2%	12	1
COc1cc(OC)cc(C(=O)NNC(=O)C2CSC3(C)CCC(=O)N23)c1 (centres undefined)	0	1	19	x	0	-1
Cc1[nH]c2ccccc2c1C(=O)C(=O)N(C)C1CCCCC1	-1	-4	-53*	x	5	1
COc1ccc(Br)c2c1-c1nc(NC(=O)c3ccccc3F)sc1C2	1	2	22	-2%	1	6
Cc1cnc(NC(=O)CSc2ncc(-c3ccccc3)n2Cc2ccco2)s1	5	-9	-32*	0%	79*	1
O=C(O)c1cc2c(s1)-c1ccccc1OC2	0	-2	10	3%	2	6
COc1ccc(N2CC(NC(=O)c3ccc(S(=O)(=O)N4CCOCC4)cc3)CC2=O)cc1OC (centres undefined)	0	6	x	5%	-2	4
CCOc1c(Cl)cc(CNCC(C)C)cc1OC	1	3	4	0%	7	10
c1ccc(SCCOCCN2CCOCC2)cc1	0	3	10	x	1	-4
CC(C)NC(=O)c1sc(=S)n2c1[nH]c(=O)c1ccc(C(=O)NCCc3ccc(Cl)cc3)cc12	0	-11	-59*	x	3	-9
CCOc1ccc(N2C(=O)C3C(c4ccccc4)=NN(c4ccccc4)C3C2=O)cc1 (centres undefined)	1	0	-6	7%	4	6
Cc1ccc(S(=O)(=O)c2nnn(-c3cccc(F)c3)c2N)cc1	0	-1	-33*	-8%	10	-3
CC1CCCCC1NC(=O)c1nn(C)c(=O)c2ccccc12 (centres undefined)	0	-5	-32*	-1%	0	2
COC(=O)C(CC(=O)c1ccccc1)CC(=O)c1ccccc1	0	1	-10	x	-1	-3
NC(=O)C[n+]1cccc2ccccc21	12	-5	-4	0%	45*	-7

Source: PubChem BioAssay (National Center for Advancing Translational Sciences (NCATS))
